The panel holds about 83,000 compounds, 20% with a hit somewhere; the sample as a whole holds those more often.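 Activity criterion: percent growth below 10, measured after cells in 96-well plates were exposed to a single compound concentration for 48 hours.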 Unmarked numbers belong to inactive results. Active and inactive are the calls of the source.
Experiments:
Assay in all cases: NCI-60 one-dose screen, 48 h (100 = growth as untreated, 0 = no growth, -100 = all killed)
Settings in all cases: 10 µM unless noted
EKVX NSCLC = tested on: EKVX NSCLC
SN12C renal = tested on: SN12C renal
UO-31 renal = tested on: UO-31 renal
TK-10 renal = tested on: TK-10 renal
ACHN renal = tested on: ACHN renal
CAKI-1 renal = tested on: CAKI-1 renal
A498 renal = tested on: A498 renal
CCRF-CEM leukemia = tested on: CCRF-CEM leukemia
MOLT-4 leukemia = tested on: MOLT-4 leukemia
SR leukemia = tested on: SR leukemia
OVCAR-8 ovarian = tested on: OVCAR-8 ovarian
OVCAR-5 ovarian = tested on: OVCAR-5 ovarian
OVCAR-4 ovarian = tested on: OVCAR-4 ovarian
SK-OV-3 ovarian = tested on: SK-OV-3 ovarian
IGROV1 ovarian = tested on: IGROV1 ovarian
OVCAR-3 ovarian = tested on: OVCAR-3 ovarian
HS 578T breast = tested on: HS 578T breast
NCI/ADR-RES ovarian = tested on: NCI/ADR-RES ovarian
RPMI-8226 leukemia = tested on: RPMI-8226 leukemia

| SMILES | growth (EKVX NSCLC) [%] | growth (SN12C renal) [%] | growth (UO-31 renal) [%] | growth (TK-10 renal) [%] | growth (ACHN renal) [%] | growth (CAKI-1 renal) [%] | growth (A498 renal) | growth (CCRF-CEM leukemia) | growth (MOLT-4 leukemia) | growth (SR leukemia) | growth (OVCAR-8 ovarian) | growth (OVCAR-5 ovarian) [%] | growth (OVCAR-4 ovarian) | growth (SK-OV-3 ovarian) [%] | growth (IGROV1 ovarian) [%] | growth (OVCAR-3 ovarian) | growth (HS 578T breast) [%] | growth (NCI/ADR-RES ovarian) | growth (RPMI-8226 leukemia) [%] |
| --- | --- | --- | --- | --- | --- | --- | --- | --- | --- | --- | --- | --- | --- | --- | --- | --- | --- | --- | --- |
| O=S(=O)(O)c1ccc(N=Nc2ccc(N=Nc3cccc4ccccc34)c(S(=O)(=O)O)c2)cc1 | 97 | 102 | 84.1 | 112 | 97.8 | 97 | 90.1% | 101% | 108% | 99.4% | 101% | 103 | 93.2% | 85.4 | 96.3 | 103% | 104 | 103% | – |
| COc1ccc(CCNC(=O)COc2cc3c(Nc4ccc(F)c(Cl)c4)ncnc3cc2OC)cc1OC | 78.2 | 85.2 | 46.8 | 37.4 | 49 | 46.5 | 55.6% | 100% | 93.4% | 82.3% | 103% | 65.4 | 92.4% | – | 46.3 | 82.8% | 92.4 | 85.6% | 90.1 |
| Cc1ccc(Nc2nc(-c3cc(O)c(C)c(C)c3O)cs2)cc1 | 97.4 | 97 | 89.7 | 120 | 99.1 | 92.7 | 123% | 14.8% | 26.5% | 70.3% | 84.1% | 109 | 105% | 105 | 92.9 | 104% | 97.9 | 73% | 77.5 |
| OCc1cc(CN2CCCCC2)c(O)c2ncccc12 | 65.5 | 59.9 | 17.7 | 31 | 20.7 | 13 | – | 29.5% | 36% | 27% | 50.5% | 59.1 | 34.9% | 49.4 | 52.7 | 45% | 85.6 | 8.71% (active) | 71.9 |
| CCOC(=O)c1c(-c2ccc(OC)cc2)c(C#N)c2c(C#N)c(N)nn2c1N | 41.1 | 40.8 | 47.6 | 57.7 | 53.3 | 39.8 | -7.96% (active) | 5.96% (active) | 10% | 0.886% (active) | 43.9% | 70.1 | 68.1% | 45.8 | 24.6 | 5.29% (active) | 27.7 | 17.8% | 13.8 |
| CCCCC1=C(Br)C(=O)c2nc(C)ccc2C1=O | 92.7 | 91.6 | 70.8 | 115 | 57.1 | 85.9 | 93.8% | 30.9% | 21.3% | 21.8% | 88.3% | 102 | 75.5% | – | 83.9 | 48.5% | 90.9 | 100% | 58.5 |
| Cc1ccc(S(=O)(=O)Nc2cc(Sc3ccccc3)c(O)c3ccccc23)cc1 | 116 | – | 64 | 111 | 91.5 | 73.1 | 70% | 12.7% | -32.2% (active) | 20.8% | -0.704% (active) | 106 | -99.7% (active) | 115 | 85 | -5.01% (active) | 98.7 | 5.05% (active) | 28.8 |

— PubChem BioAssay (NCI)
